The values that follow come from PubChem BioAssay (NCI).

About 79,000 compounds went through this panel and 15% of them were active in at least one assay; those are over-represented in the sample as a whole. Values without a mark were called inactive. No stated cut-off is given here; in the data, active means growth inhibition above about 70%; inactive means the rest.

The nature of this assay: NCI Yeast Anticancer Drug Screen. Data for the mec2-1 strain (AID 157). The note with it: S. cerevisiae mec2-1 strain, at 50.0 µM, hits give high values. A digest of the protocol:
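mec2-1 yeast strain, carrying an alteration in DNA damage repair or cell cycle control, was exposed to compounds; growth inhibition was measured relative to vehicle-treated controls.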
`C1CNC(C2=NCCN2)=N1`: the growth inhibition is -8.2%.
To `CCOC(=O)/C(C#N)=C/c1cccc(C)c1` belongs 22.8%.
Under `Cc1c(O)cnc2nn(-c3ccccc3)c(=N)n12` stands 11.4%; under `Nc1nc(N)c2cc(S(=O)(=O)c3cccc(C(F)(F)F)c3)ccc2n1`, 24.9%; under `CC1CCC(C(=O)O)N1` (stereo not given), 6.5%.
To `COc1cc(/C=C(\C#N)C(=O)c2ccccc2)ccc1OCc1ccccc1` belongs -18.8%; to `COc1ccc(C2OC(N)=C(O)C2=O)cc1OC` (stereo not given), -23.1%; to `Cc1nc2ccccc2c(C(=O)O)c1O`, -10.2%.
With `CCCNc1ccc(C2=NCCCN2)cc1`, the growth inhibition is -19.1%.
To `N#CSc1cc(S(N)(=O)=O)ccc1N` belongs -10.2%.
Under `COc1cc(-c2ccc(NC(=O)NC3CC3)c(OC)c2)ccc1NC(=O)NC1CC1` stands -23.2%; under `COc1cc([C@@H]2c3cc4c(cc3[C@H](O)[C@H]3COC(=O)[C@H]23)OCO4)cc(OC)c1OC`, -8.55%.
For `CC(=O)Cc1cc(-c2cc(CC(C)=O)[nH]n2)n[nH]1`, the growth inhibition was -22.1%.
For `O=c1[nH]n(-c2ccccc2)c(=O)cc1Cl`, the growth inhibition was 2.25%.
Under `Cc1cc(C)cc(NCCC#N)c1` stands -32.5%.
Under `O=C(Cc1ccccc1)Cc1ccccc1` stands -5%; under `CN(C)/N=C/c1ccccc1O`, 4%.
To `NC(=S)CN1CCOCC1` belongs -3.2%.
As to `O=C(O)CSCSCC(=O)O`, the growth inhibition was -26.4%.
To `CCOC(=O)CCCC(=O)OCC` belongs -8.1%.
